Screening data deposited in PubChem by National Center for Advancing Translational Sciences (NCATS).
ALDH1A1 block: ALDH1A1 (human) enzyme inhibition | P00352 | Purified ALDH1A1, NADH fluorescence, propionaldehyde substrate | Potency, µM (top dose mostly 75.3 µM), without a hit: at the highest dose activity, negative = inhibition, actives largely listed as inhibitors | 220,000 compounds, 7.3% hits;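 note: potency is the fitted concentration of half-maximal effect; plate controls were no enzyme wells and a reference inhibitor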
Lamin A splicing: modulators of lamin A splicing; HeLa LMNA splicing GFP/RFP minigene ratio, 48 h; Potency, µM (top dose mostly 46.1 µM), for the others: at the highest dose ratio change, negative = inhibition, actives largely listed as inhibitors; 200,000 compounds, 0.01% hits; AID 1487; active = well fitted inhibition curve with a large enough effect in the signal ratio, with a control signal flat, not every such curve was filed as active; inconclusive = small, poorly fitted or top-dose-only effect, or effect the other way, or a change in a side signal; the % refers to the signal ratio; note: potency is the fitted concentration of half-maximal effect
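S3 HeLa stable clones carrying a lamin A-EGFP splicing minigene plus DsRed2 were seeded at 600 cells/well in Opti-MEM with 2% FBS, pin-dosed and incubated 48 h at 37°C. Acumen cytometry (488 nm) gave the GFP/RFP total-intensity ratio.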
PNC inhibitor: inhibitors of perinucleolar compartment assembly; PC3M PTB-GFP, PNC prevalence imaging, 16 h; hits give low values; activity change (PNC), negative = inhibition, % at 10 µM; 140,000 compounds, 3.1% hits; AID 2417;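 active = readout at or below -70, meaning at least 70% loss of cells showing the perinucleolar compartment, a nuclear body marking cancer cells; inconclusive = readout between -30 and a set limit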;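 note: plate controls were DMSO wells for no effect and camptothecin positive control wells for full effect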
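Compounds are pinned in duplicate onto adhered PC3M cells stably expressing GFP-tagged PTB and incubated 16 h at 37 C. Cells are then fixed, nuclei stained with Hoechst, and PNC-positive cells counted.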
12-hLO inh: 12-hLO (ALOX12) enzyme inhibition; P18054; purified 12-hLO, xylenol orange hydroperoxide absorbance; Potency, µM (series often up to 57.1 µM), for inactives: at the highest dose activity change, negative = inhibition, most hits filed as inhibitors; 150,000 compounds, 0.12% hits; AID 1452; active = well fitted inhibition curve with a large enough effect; inconclusive = small, poorly fitted or top-dose-only effect; note: potency is the fitted concentration of half-maximal effect; nearly all actives have a fitted effect of over 55% in size
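Xylenol orange chromogenic assay: hydroperoxide from 12hLO oxidises Fe(II), giving red-shifted Fe(III)-XO absorbance. Conditions: 150 nM enzyme, 40 uM arachidonic acid, 25 mM Hepes pH 7.0, 0.01% Triton X-100, 30 min, room temperature.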
HPGD inh: blocks human HPGD enzyme activity; P15428; purified HPGD, NADH fluorescence kinetic, PGE2 substrate; Potency, µM, without a hit: top-dose activity change, negative = inhibition, usual class: inhibitors; 150,000 compounds, 4.3% hits; AID 894; note: potency is the fitted concentration of half-maximal effect
Target sequence (P15428 whole entry, looked up): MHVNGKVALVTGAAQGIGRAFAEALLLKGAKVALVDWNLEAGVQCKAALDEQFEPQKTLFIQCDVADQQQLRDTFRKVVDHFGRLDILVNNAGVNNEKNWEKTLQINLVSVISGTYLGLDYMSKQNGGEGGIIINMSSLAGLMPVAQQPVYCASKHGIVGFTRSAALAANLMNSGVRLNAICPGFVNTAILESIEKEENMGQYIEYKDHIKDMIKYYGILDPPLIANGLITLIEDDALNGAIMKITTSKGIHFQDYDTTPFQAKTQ
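NADH formation kinetics: reaction with 30 uM PGE2 and 1 mM NAD+ (final), 20 nM enzyme, Tris-HCl pH 8 with Tween 20, after 15 min compound preincubation at room temperature. Fluorescence change, last versus first of five reads.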
Numbers without * were called inactive; [ ] = another dose, or the depositor's remark. An excerpt weighted towards active compounds, which were near 10% of everything screened. Unless noted, calls come from the whole dose curve; as a rule, active = well fitted inhibition curve with a large enough effect (not every such curve was filed as active); inconclusive = small, poorly fitted or top-dose-only effect, or another doubt; inactive = no such curve, though single readings can be large or run the other way. Unless noted, % is set by controls: 0 for no effect and ±100 for the full control effect.

Screening CCOC(=O)c1ccc(NC(=O)c2ccccc2[N+](=O)[O-])cc1 returned ALDH1A1 block inconclusive, Lamin A splicing inconclusive, PNC inhibitor 17, 12-hLO inh -3% and HPGD inh -5%.
COc1ccc(/C=N/N=C2/CC(C)(C)Cc3n[nH]c(=O)cc32)cc1 was read as ALDH1A1 block 28µM* and Lamin A splicing inconclusive.
For CC(=O)N1CCc2cc(S(=O)(=O)CCC(=O)N3CCN(C(=O)c4ccco4)CC3)ccc21 the results were ALDH1A1 block 32µM*, Lamin A splicing 1%, PNC inhibitor -18, 12-hLO inh 0% and HPGD inh -10%.
`CCN(CC)CCCN1C(=O)C(=O)/C(=C(/O)c2ccc3c(c2)OCCO3)C1c1ccco1` (centres undefined) gave ALDH1A1 block -5%, Lamin A splicing 11%, PNC inhibitor 20, 12-hLO inh -12% and HPGD inh -18%.
For Cc1nn(-c2ccc(N3CCCCC3)nn2)c(C)c1CCC(=O)NCc1ccc(OC(C)C)cc1 the results were Lamin A splicing 5%[46 µM].
CCC(=O)c1ccc(N2CCCC2)c(F)c1 was read as ALDH1A1 block -4%, Lamin A splicing -6%, PNC inhibitor -4, 12-hLO inh -10% and HPGD inh -22%.
For C[C@H](O)[C@H](O)[C@@H]1CNc2nc(N)[nH]c(=O)c2N1 the results were 12-hLO inh -7%.
CCOC(=O)c1oc2ccc(CNC(C)(C)C)c(Cl)c2c1C was read as ALDH1A1 block -11%, Lamin A splicing 6%, PNC inhibitor -119*, 12-hLO inh -11% and HPGD inh -11%.
CC1=CC(=O)N(c2cccc(C(F)(F)F)c2)C1c1ccc(Cl)cc1 (centres undefined) was read as ALDH1A1 block 1%, Lamin A splicing 2%, PNC inhibitor 15, 12-hLO inh -3% and HPGD inh -14%.
Screening O=S(=O)(NCC(c1ccco1)N1CCOCC1)c1ccc(Cl)cc1 (centres undefined) returned ALDH1A1 block -2%, Lamin A splicing 7%[46 µM], PNC inhibitor -29, 12-hLO inh -3% and HPGD inh -12%.
Screening N#C/C(=C\c1cccc(Cl)c1)C(=O)c1ccccc1 returned ALDH1A1 block 0.71µM* and Lamin A splicing -4%[46 µM].
Screening COCCCNC(=O)C1CCCN(S(=O)(=O)c2ccc(C)cc2)C1 (centres undefined) returned ALDH1A1 block 0%, Lamin A splicing -2%, PNC inhibitor -100*, 12-hLO inh -1% and HPGD inh -16%.
For CC(C)CC(=O)N1CCN(S(=O)(=O)c2ccc(F)cc2)CC1 the results were ALDH1A1 block inconclusive, Lamin A splicing 6%, PNC inhibitor -119*, 12-hLO inh 5% and HPGD inh -13%.
Screening CCOC(=O)c1c(-c2ccc(F)cc2)csc1NC(=O)C1CCCO1 (centres undefined) returned ALDH1A1 block 11µM* and Lamin A splicing 11%[46 µM].
Screening CC(C)c1ccc(NC(=S)Nc2ccc3[nH]c(=O)[nH]c3c2)cc1 returned ALDH1A1 block 40µM*.
`COc1ccnc(Oc2ccc(F)cc2)c1C(=O)N/C=N/OCc1c(Cl)cccc1Cl` gave ALDH1A1 block -6%, Lamin A splicing -5%, PNC inhibitor -17, 12-hLO inh 0% and HPGD inh -10%.
Screening CCn1nnnc1SCC(=O)Nc1nc2ccc(OC)cc2s1 returned ALDH1A1 block -9%, Lamin A splicing 1%, PNC inhibitor -100*, 12-hLO inh 0% and HPGD inh -15%.
For O=C(Nc1ccc(S(=O)(=O)NC2CCCCC2)cc1)c1ccc(Br)o1 the results were ALDH1A1 block -7%, Lamin A splicing inconclusive, PNC inhibitor inconclusive, 12-hLO inh -13% and HPGD inh 14µM*.
Screening CC1=C(C(=O)NCCc2ccc(Cl)cc2)C2(CCCCC2)OC1=O returned Lamin A splicing 11%[46 µM].
Screening COc1ccccc1C(=O)NCC(=O)n1nc(C)cc1C returned ALDH1A1 block 9%, Lamin A splicing 2%, PNC inhibitor inconclusive, 12-hLO inh 1% and HPGD inh -17%.
For CN(CC(=O)Nc1cc([N+](=O)[O-])ccc1Cl)Cc1ccc(Br)cc1 the results were ALDH1A1 block 10µM*, Lamin A splicing inconclusive, PNC inhibitor inconclusive, 12-hLO inh -12% and HPGD inh -11%.
For O=C(c1ccccc1C(=O)N1CCN(c2ccccc2)CC1)N1CCN(c2ccccc2)CC1 the results were ALDH1A1 block inconclusive, Lamin A splicing -19%, PNC inhibitor -9, 12-hLO inh 0% and HPGD inh -2%.
`Cc1ccccc1CSc1nc2cccnc2n1Cc1ccc(C(=O)NC2CC2)cc1` gave Lamin A splicing 4%[46 µM].
`COc1ccc(CN(C(=O)c2cnccn2)C(C(=O)Nc2ccc(F)cc2)c2ccccc2)cc1` (centres undefined) gave ALDH1A1 block 10µM*, Lamin A splicing -14%, PNC inhibitor -95*, 12-hLO inh 2% and HPGD inh -9%.
For COc1ccc2c(c1)O[C@@H](c1ccc3c(c1)OCO3)[C@H](O)C2=O the results were ALDH1A1 block -6% and HPGD inh -6%.
`O=S(=O)(c1ccccc1)N1CCC2(CCCN(c3ccccn3)C2)CC1` gave ALDH1A1 block inconclusive, 12-hLO inh 0% and HPGD inh -29%.
`CCn1cc(S(=O)(=O)c2cc(C)cc(C)c2)c(=O)c2cc(F)c(N3CCN(c4ccccc4)CC3)cc21` gave Lamin A splicing -1%[46 µM].
For CC(=O)Nc1ccc2nc(-c3ccc(Br)o3)[nH]c2c1 the results were ALDH1A1 block 32µM*, Lamin A splicing 3%, PNC inhibitor 38, 12-hLO inh 4% and HPGD inh -22%.
`CCN(CC)S(=O)(=O)c1cccc(C(=O)N/N=C/c2ccccc2OCC(=O)O)c1` gave ALDH1A1 block -10% and Lamin A splicing -7%[46 µM].
`O=C(NCc1ccccc1F)c1ccc(CN2CC(=O)N3CCCCC3C2=O)cc1` (centres undefined) gave Lamin A splicing 22%[46 µM].
Screening C/C(=N/NC(=O)CSc1nc2ccccc2n1C)c1ccc(O)cc1 returned ALDH1A1 block 13µM*.
COC(=O)c1cccc(NC(=O)c2ccc3c(c2)C(=O)N(CC2CCCO2)C3=O)c1 (centres undefined) was read as ALDH1A1 block 1.4µM*, Lamin A splicing -3%, PNC inhibitor inconclusive, 12-hLO inh -3% and HPGD inh -8%.
`CCCCCCn1c(CN2CCN(C(=O)c3ccco3)CC2)nc2c1c(=O)n(C)c(=O)n2C` gave ALDH1A1 block 1.3µM*, Lamin A splicing -2%, PNC inhibitor -122*, 12-hLO inh 9% and HPGD inh -17%.
`Cn1cc(S(=O)(=O)c2ccccc2)c(=O)c2cc(F)c(N3CCCCCC3)cc21` gave Lamin A splicing -24%[46 µM].
For CN1C[C@@H]2C(c3ccc(Cl)nc3)C3(c4ccccc4)CC2(C3)[C@H]1c1ccccc1 (some centres undefined) the results were ALDH1A1 block -3%, 12-hLO inh 1% and HPGD inh -10%.
